The sample as a whole holds a higher share of hits than the screen did.
Rango-impB inh: Rango-importin beta binding inhibition; Q14974; Potency, µM (doses to about 92.2 µM), inactives show at the highest dose inhibition of complex formation; Rango CFP/YFP FRET sensor + importin beta, 45 min; 340,000 tested, 0.031% active;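 also: potency is read from the fitted curve at half-maximal effect; 0% = DMSO wells and 100% = buffer wells lacking importin beta; nearly all actives have a fitted effect of over 15% in size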
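Inhibition scored from the CFP 486 nm/YFP 530 nm FRET ratio 45 min after adding 0.125 microM importin beta to 50 nM Rango biosensor preincubated 5 min with compound (room temperature, PBS with DTT, Tween-20, BSA). No-importin wells as positive control.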
MBNL1-CUG inh: blocks human MBNL1 binding to CUG repeat RNA; Q9NR56; TR-FRET MBNL1-His/biotin-(CUG)12 binding, 665/545 ratio; 280,000 tested, 0.036% active; AID 2675; Potency, µM (doses to about 57.5 µM), without a hit: at the top dose activity change, negative = inhibition, actives largely listed as inhibitors; active = well fitted inhibition curve with a large enough effect in the signal ratio, with a control signal flat, not every such curve was filed as active; inconclusive = small, poorly fitted or top-dose-only effect, or effect the other way, or a change in a side signal; inactive = no such curve, though single readings can be large or run the other way; the % refers to the signal ratio; also: potency is read from the fitted curve at half-maximal effect; % is scaled to controls: 0 for no effect and ±100 for the full control effect
Target sequence (Q9NR56 whole entry, looked up): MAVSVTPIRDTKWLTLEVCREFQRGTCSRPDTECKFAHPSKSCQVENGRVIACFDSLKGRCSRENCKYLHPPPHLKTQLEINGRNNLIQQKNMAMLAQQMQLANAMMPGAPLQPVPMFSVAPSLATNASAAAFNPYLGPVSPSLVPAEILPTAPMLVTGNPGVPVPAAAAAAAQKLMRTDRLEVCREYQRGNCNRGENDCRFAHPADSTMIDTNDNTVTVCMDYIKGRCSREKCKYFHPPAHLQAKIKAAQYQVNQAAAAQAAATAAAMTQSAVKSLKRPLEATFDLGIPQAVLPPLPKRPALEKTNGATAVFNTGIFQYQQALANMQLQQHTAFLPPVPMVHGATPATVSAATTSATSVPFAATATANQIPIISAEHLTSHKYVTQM
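TR-FRET between His-tagged MBNL1 and biotin-(CUG)12 RNA, detected with Tb anti-His antibody (0.055 ng/ul) and streptavidin-XL665 (5 nM), 60 min at room temperature. Compounds titrated 92 nM to 58 uM; 665/545 nm ratio normalized to buffer and complex controls.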
CBFb-RUNX1 inh: CBF-beta/RUNX1 interaction disruption | 230,000 tested, under 10 active | Q01196+Q13951 | AlphaScreen CBFb-His/RUNX1-biotin binding, biochemical | AID 1477 | Potency, µM (doses to about 59.8 µM), for inactives: at the highest dose activity, negative = inhibition, usual class: inhibitors; active = well fitted curve in the direction sought with a large enough effect; inconclusive = small, poorly fitted or top-dose-only effect, or effect the other way, or another doubt; inactive = no such curve, though single readings can be large or run the other way; also: % of control where 0% means no effect
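Interaction loss through any mechanism counts as activity. Pre-formed complex of His-CBF-beta and biotin-RUNX1 (30 nM apiece) is incubated with compound 15 min, then with 50 ng nickel and 50 ng streptavidin beads for 90 min before AlphaScreen detection.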
ClpP mod: qHTS Assay for Activators of ClpP. 340,000 tested, 1.9% active. AID 651965, 2013. purified B. subtilis ClpP, FRET peptide cleavage, 20 min. Potency, µM (top dose mostly 57.5 µM), without a hit: at the top dose activity change, negative = active. ATP-dependent Clp protease proteolytic subunit (Bacillus subtilis (strain 168)), P80244; active = well fitted falling curve with a large enough effect; inconclusive = small, poorly fitted or top-dose-only effect; inactive = no such curve, though single readings can be large or run the other way; also: potency is read from the fitted curve at half-maximal effect; the source files actives as falling curves though it sought activators and does not explain the sign; nearly all actives have a fitted effect of over 65% in size
Target sequence (P80244 whole entry, looked up): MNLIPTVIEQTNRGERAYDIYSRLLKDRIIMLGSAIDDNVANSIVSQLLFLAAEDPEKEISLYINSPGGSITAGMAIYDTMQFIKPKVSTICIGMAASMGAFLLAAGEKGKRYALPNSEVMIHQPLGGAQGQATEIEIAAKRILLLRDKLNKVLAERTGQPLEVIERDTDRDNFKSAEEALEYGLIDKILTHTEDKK
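FRET quenching reversal measured ClpP activation: 10 microg/mL B. subtilis ClpP at pH 8 with the FRET-FV decapeptide, read at 430 nm after 320 nm excitation. The 20-min minus 0-min signal was scaled between DMSO/no-enzyme wells and ADEP (5.8 microM final).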
Rango dissoc inh: prevents RanGTP from dissociating the Rango-importin beta complex; O95149+P62826; Biochemical FRET Rango-importin beta, RanGTP-induced dissociation; Potency, µM (doses to about 46.1 µM), for the others: at the top dose activity change, negative = inhibition; 340,000 tested, 0.071% active; also: potency is read from the fitted curve at half-maximal effect; % of control where 0% means no effect; nearly all actives have a fitted effect of over 45% in size
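Rango FRET biosensor (snurportin-1 IBB flanked by N-terminal EYFP and C-terminal CFP10) at 0.1 uM, with 0.25 uM importin beta in PBS, 1mM DTT, 0.02% Tween-20, 0.1% BSA. 0.6 uM Ran, 2mM GTP and 0.2 uM RCC1 were then added for 45 min at room temperature. Inhibition read as loss of FRET rise.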
The depositor's hits bear a star; ? = inconclusive; · = not tested or not shown; ! = not active in a repeat; [ ] = another dose, or the depositor's remark. Unless noted, calls follow the shape of the full dose curve.

SMILES | Rango-impB inh | MBNL1-CUG inh | CBFb-RUNX1 inh | ClpP mod | Rango dissoc inh
COc1cc(OC)c(/C=C/c2nc3ccccc3o2)c(OC)c1 | · | · | · | -1% | ·
COC(=O)C1=CN(C2CC2)C=C(C(=O)OC)C1c1ccc(C(=O)OC)cc1 | ? | 7% | 28% | 32µM* | ?
Cc1ccc(S(=O)(=O)ON2C(=O)c3ccccc3C2=O)c(C)c1 | ? | ? | -1% | 0% | -2%
CC(C)(C)NC(=O)Nc1ccc2nccnc2c1 | ? | ? | 6% | 20µM* | ?
CCCc1cc(N2CCOCC2)n2nc(C)c(-c3ccccc3)c2n1 | -3% | -7% | · | -5% | 4%
Cc1cccc(C(=O)Nc2ccc(NC(=O)Cc3ccc(Cl)cc3)cc2)c1 | -2% | -5% | 1% | 32µM* | -8%
O=C(CSc1cccc2cccnc12)NCc1ccco1 | 4% | 39% | -1% | 25µM* | 25%
O=C1CC2(CCN(C(=O)c3ccccc3Br)CC2)Oc2ccccc21 | 7% | · | · | 28µM* | 0%
Cc1cc(C)n(C(=O)c2ccccc2[N+](=O)[O-])n1 | 0% | ? | 8% | 35µM* | 4%
CCN(CC)CCOC(=O)c1ccc(NC(=O)c2nn(-c3ccc(C)cc3)c(=O)c3c2c2ccccc2n3C)cc1 | · | · | · | -8% | ·
O=C(CN1CCN(c2ccccc2F)CC1)Nc1ccccc1F | -2% | -17% | 1% | -4% | 20%
COCCCNC(=O)CSC1=Nc2ccccc2C2=NC(CC(=O)NCc3ccccc3)C(=O)N12 (stereo unspecified) | 0% | -4% | 2% | 28µM* | 3%
Cc1ccc(S(=O)(=O)c2cn(C)c3cc(N4CCN(c5ccccc5)CC4)c(F)cc3c2=O)cc1 | · | · | · | -5% | ·
COc1cccc(CNC(=O)Cc2ccc(NC(=O)N3CCCCc4ccccc43)cc2)c1OC | · | · | · | -2% | ·
COc1ccc(S(=O)(=O)N2CCOCC2)cc1NC(=O)Cc1ccsc1 | 2% | · | · | 20µM* | ?
COc1cccc(-c2cc3nc(-c4ccccc4)cc(N4CCC5(CC4)OCCO5)n3n2)c1 | ? | 13% | ? | 16µM* | ?
CCCCCCCCCCCCCCCCOCC(COP(=O)([O-])OCC[N+](C)(C)C)OC (stereo unspecified) | · | · | 9% | · | ·
Cc1cc(NCCN(C)C)n2nc(-c3cccs3)cc2n1 | ? | -4% | 10% | 28µM* | -26%
Cc1ccc(Nc2nc(N)nc(CSc3nccn3C)n2)c(C)c1 | -6% | 6% | 3% | 4µM* | -6%
Cc1oc(-c2ccccc2)nc1CNS(=O)(=O)c1ccc(Cl)cc1 | · | · | · | -4% | ·
CCC(=O)N1CCc2cc(S(=O)(=O)CCC(=O)N3CCN(c4cccc(C)c4C)CC3)ccc21 | · | · | · | -8% | ·
CCCn1c(/C=C/c2ccccc2)nc2ccccc21 | 10% | ? | ? | 13µM*! | 11%
CCN(CC)CCNC(=O)c1ccccc1N | 0% | 8% | 9% | 10µM* | 11%
Cc1ccc(-n2ncc(C(=O)NCCN3CCc4ccccc4C3)c2C2CCN(C(=O)OC(C)(C)C)CC2)c(C)c1 | · | · | · | -6% | ·
COc1cccc(/C=N/NC(=O)CSc2nnc(C)n2-c2ccccc2)c1OC | -5% | 1% | -1% | 28µM* | -22%
SMILES | Rango-impB inh | MBNL1-CUG inh | CBFb-RUNX1 inh | ClpP mod | Rango dissoc inh
O=C(NCc1cccnc1)C(=O)NCC(c1ccco1)N1CCN(c2ccccc2F)CC1 (stereo unspecified) | -1% | · | -2% | 18µM* | -9%
CC(C)Cc1nc2oc3c(NCC4CCCO4)ncnc3c2c2c1CCC2 (stereo unspecified) | -1% | -7% | 8% | ? | 8%
COc1ccc(CNc2ncnc3c2nnn3C)cc1 | · | · | · | -1% | ·
O=C1OCCC1Sc1nnc(-c2ccc(F)cc2)n1Cc1ccccc1 (stereo unspecified) | -1% | -10% | 4% | 25µM* | 18%
COCCn1c(-c2ccc(-c3ccccc3Cl)o2)nc2c1c(=O)[nH]c(=O)n2CC(C)C | ? | 3% | 3% | 4µM* | 6.5µM*
O=C(NCCN1CCCCC1)c1ccc(Cn2c(SCc3ccc(F)cc3)nc3cccnc32)cc1 | · | · | · | 32µM* | ·
O=C(Nc1cccc(-c2nc3ncccc3o2)c1)c1cc2ccccc2o1 | -2% | -15% | 4% | -2% | -9%
